Laboratory results as given in ChEMBL document CHEMBL1157539, “Thousands of chemical starting points for antimalarial lead identification” (Nature, 2010).

test system: Plasmodium falciparum; test: GSK_TCMDC: Inhibition of Plasmodium falciparum 3D7 in whole red blood cells, using parasite LDH activity as an index of growth. Test compounds present at 2uM; format: functional

Compound | Inhibition [%]
CC1(CCc2ccccc2)N=C(N)N(Cc2ccccc2)C(=O)C1c1ccc(Cl)c(Cl)c1.O=C(O)C(F)(F)F (stereo not given) | 97
Cc1cc(NC(=O)NCCN2CCC(NC(=O)c3ccc(F)cc3)CC2)c2ccccc2n1 | 99
Cc1nnc2c(NC(=O)/C=C/c3ccc(OC(F)(F)F)cc3)cc3cc(Cl)ccc3n12 | 94
Cc1cc(CN2CCC(Nc3ncc(-c4ccsc4)c4nc(C(F)(F)F)ccc34)CC2)no1.Cl | 81
CCOc1ccc(-n2nc3c(Cl)nnc(-c4ccccc4)c3c2-c2ccccc2)cc1 | 96
Cc1ccc(NC(=O)Nc2ccc(Cl)c(C(F)(F)F)c2)cc1-c1ccc(C(=O)Nc2ccncc2)cc1 | 99
O=C(Nc1ccc(-c2csc(-c3nc4ccccc4[nH]3)c2)cc1)Nc1ccc(Cl)c(Cl)c1 | 93
N#Cc1ccccc1S(=O)(=O)N1CCCC(CNC(=O)[C@H](CC2CCCCC2)NC(=O)c2cc3ccccc3s2)C1 (stereo not given in full) | 97
OC(CN1CCN(C2CCCCC2)CC1)Cn1c2ccccc2c2cc(Br)ccc21 (stereo not given) | 97
CCCCOc1cc(OC)c2ccccc2c1CCNCCCCNCCc1c(OCCCC)cc(OC)c2ccccc12.CS(=O)(=O)O | 82
Cc1cc(N[C@@H](Cc2ccccc2)C(=O)NCc2cccc(F)c2)nc(NCC2CCCCC2)n1.O=C(O)C(F)(F)F | 100
O=C(c1c(-c2[nH]c3ccccc3c2C(=O)C(F)(F)F)[nH]c2ccccc12)C(F)(F)F | 97
COc1ccc(-c2ccc(NC(=O)c3cccc(Cl)c3)cc2)cc1CN1CCCN(C)CC1.O=C(O)C(F)(F)F | 95
CN1CCN(c2ccc(-c3cc(-c4cc(F)c(F)c(F)c4)cnc3N)cc2)CC1 | 88
CCCCCCCCCN1CC[C@@H](CCCc2ccnc3ccc(O)cc23)[C@@H](CC)C1.O=C(O)C(=O)O | 83
CN1CCC(C(=O)N(Cc2ccc(-c3ccc(CNCCc4ccccc4)cn3)cc2)C2Cc3ccccc3C2)CC1.O=C(O)C(F)(F)F | 88
CN(C)Cc1ccc(-c2cc3ncnc(Nc4ccc(OCc5cccc(F)c5)c(Cl)c4)c3s2)[nH]1 | 99
CC(=O)Nc1ccc(OCCN(CC(C)C)c2ccc(C(F)(F)F)c(C#N)c2)c(Cl)c1 | 96
COc1cc(C(=O)NC2CCN(Cc3ccccc3)CC2)ccc1-c1nc2cc(Cl)c(Cl)cc2[nH]1 | 100
NC(=O)c1ccccc1OCC(=O)Nc1cccc(-c2ccc(-c3nc4cc(C(F)(F)F)ccc4[nH]3)cc2)c1 | 92

Compound | Inhibition [%]
N#Cc1cccc(C(=O)Nc2ccc(-c3cccc(CN4CCC(O)CC4)c3)cc2)c1.O=C(O)C(F)(F)F | 100
CS(=O)(=O)CCNCc1nc(-c2ccc3c(Nc4ccc(Cl)cc4F)ccnc3c2)cs1 | 88
Cc1ccccc1C(=O)Nc1cccc(-c2nc3ncccn3c2C)c1 | 94
CNCc1ccc(CN(C)c2nc(N)c3cc(OC)c(OC)cc3n2)cc1.O=C(O)C(F)(F)F | 96
COc1ccc2nc(C)cc(N/N=C/c3ccccc3[N+](=O)[O-])c2c1 | 100
C[C@@H]([C@@H](CCCCc1ccccc1)C(=O)N[C@H](C(=O)Nc1cccnc1)C(C)(C)C)N(O)C=O | 98
N#Cc1ccc(N(CCOc2ccc(Cl)c(Cl)c2)Cc2ccccc2C(F)(F)F)cc1C(F)(F)F | 90
COc1ccccc1CCN(C)CCN1CCC(NC(=O)c2ccc(-c3ccc(C(F)(F)F)cc3)cc2)CC1 | 92
COc1ccc(-c2csc(C(=O)NC3CCC(N4CCC(c5ccccc5C)CC4)CC3)c2)cc1 (stereo not given) | 100
O=C(/C=C/c1ccccc1)N1CCOC(CCN2CCC(c3ccccc3)CC2)(c2ccc(Cl)c(Cl)c2)C1 (stereo not given) | 89
CN1CCN(c2cc(-c3cccc(C(F)(F)F)c3)nc(-c3ccncc3)n2)CC1 | 100
COc1cc(Cc2cnc(N)nc2N)cc(OCCCCCC(=O)O)c1OC.Cl | 95
c1ccc(Nc2nc(-c3ccccn3)cs2)nc1 | 87
COc1cc2nccc(Nc3ccc(OCc4ccc(NC(C)=O)cc4)cc3)c2cc1OC.Cl | 100
CCc1cc([C@H]2O[C@@H](n3cnc4c(NCC(c5ccccc5)c5ccccc5)nc(NCCNc5ccccn5)nc43)[C@H](O)[C@@H]2O)on1.O=CO | 94
Cc1c(OC(C)C)nc2ccccc2c1C(=O)N[C@H](c1cccc(F)c1)C1CC1 | 83
O=C(Nc1cccc(-c2cccc(-c3nc4cc(F)ccc4[nH]3)c2)c1)c1ccoc1 | 98
COCCn1c(C)nc2ccccc2c1=O | 89
COc1cccc(OC)c1OCCCOc1c(C)nc(N)nc1N.Cl | 97
COc1ccc(-c2nc3cccnc3n2CC(=O)Nc2cc(Cl)c(Cl)cc2Cl)c(OC)c1 | 100
